The list is not random: actives were taken first. Their share in the collection is about 2.4%.
D2 PAM-1 – potentiates the human D2 dopamine receptor allosterically; P14416; DiscoveRx D2 beta-arrestin cells, luminescence, 90 min; 100% = 57 uM dopamine signal; potentiation, % (no concentration beside the values); actives 0.23% (n = 360,000); in the data active means potentiation above about 50%
Target sequence (P14416 whole entry, looked up): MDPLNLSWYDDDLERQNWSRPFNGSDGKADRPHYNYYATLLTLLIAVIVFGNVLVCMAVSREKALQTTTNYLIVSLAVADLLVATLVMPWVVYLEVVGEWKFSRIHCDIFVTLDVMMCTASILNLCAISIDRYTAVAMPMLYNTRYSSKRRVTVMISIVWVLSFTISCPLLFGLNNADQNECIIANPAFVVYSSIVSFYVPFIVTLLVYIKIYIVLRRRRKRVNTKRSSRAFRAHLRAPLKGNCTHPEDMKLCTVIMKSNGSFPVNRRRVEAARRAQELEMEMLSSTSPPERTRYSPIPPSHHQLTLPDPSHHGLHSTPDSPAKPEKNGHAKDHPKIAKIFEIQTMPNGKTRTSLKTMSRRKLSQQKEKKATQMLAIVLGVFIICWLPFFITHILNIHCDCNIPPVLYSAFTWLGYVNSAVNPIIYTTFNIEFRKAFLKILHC
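PathHunter D2 cells, attached overnight at 37 deg C, received compound in DMSO plus dopamine at EC20 (50 nM final) for 90 min at 37 deg C. Beta-arrestin recruitment was read as luminescence after 1 h with detection reagent at ambient temperature.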
D2 ag-1 – activates the human D2 dopamine receptor; activation, % at 2 µM; HEK293 T-REx D2 cells, calcium flux agonist mode; AID 485358; P14416; actives 0.53% (n = 340,000);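 active means activation over 3 SD above normal in the single-dose calcium agonist read, cut at about 30% in these data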; further: 0% is about no effect
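Tetracycline-induced HEK293 Trex cells with D2 receptor force-coupled to calcium signaling, plated overnight at 30 C and loaded with no-wash calcium dye. Calcium flux read kinetically for 180 s after compound addition; responses flag agonists.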
D2 PAM-2 – positive allosteric modulators of human D2 dopamine receptor; P14416; HEK293 T-REx D2, calcium flux, EC20 dopamine potentiation; potentiation, % at 10 µM; actives 0.34% (n = 340,000);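 active means potentiation over 3 SD above the plate norm, cut at about 30% in these data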; further: 0% is about no effect
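Cells plated with tetracycline inducer and held overnight at 30 C; calcium dye loaded 30–90 min at room temperature; baseline taken, compound added and read 180 s; EC20 dopamine then added and read 180 s.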
D2 antag – antagonists of human D2 dopamine receptor; HEK293 TREx D2 cells, calcium flux, dopamine EC80; P14416; actives 2% (n = 340,000); AID 485344; inhibition, % at 10 µM; in the data active means inhibition above about 30%; inactive means below that, where a call was filed; further: 0% is about no effect
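Antagonism is scored as inhibition of an EC80 dopamine-evoked calcium signal in a force-coupled, tetracycline-inducible HEK293 T-REx D2 line, with compound present 180 s before agonist.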
D2 ag-2 – agonists of human D2 dopamine receptor (beta-arrestin). P14416. DiscoveRx PathHunter D2 beta-arrestin, luminescence, 90 min; 100% = 57 uM dopamine signal. activation, % (no concentration beside the values). actives 0.084% (n = 360,000). AID 624465; in the data active means activation above about 40%
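Agonist mode: compounds alone added to overnight-plated D2 PathHunter cells for 90 min at 37 C, with 57 uM final dopamine (EC100) defining full response. Beta-arrestin recruitment detected by chemiluminescent reagent, read after 1 h at ambient temperature.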
* hit, by the source's call; ? = inconclusive; nt = no result given.

SMILES	D2 PAM-1	D2 ag-1	D2 PAM-2	D2 antag	D2 ag-2
CNS(=O)(=O)c1cn(CC(=O)Nc2ccc(F)cc2F)cc1S(=O)(=O)NC	nt	1	5	nt	nt
CN1C(=O)/C(=C/c2cc(C(C)(C)C)c(O)c(C(C)(C)C)c2)NC1=S	52*	-2	2	-2	?
CCOc1cc2[nH]c(=O)n(CCCCC(=O)N3CCCCCC3)c(=O)c2cc1OCC	-5	1	36*	16	1
Cc1cc(C)c(NC(=O)C2CCCN(S(=O)(=O)c3c(C)noc3/C=C/N(C)C)C2)c(C)c1 (stereo unspecified)	-3	0	-1	33*	-2
CCOC(=O)c1noc2ncn(CC(=O)Nc3ccc(OC)c(Cl)c3)c(=O)c12	nt	1	6	nt	nt
O=C(NNC1=Nc2ccccc2SC1)c1cccc([N+](=O)[O-])c1	-14	0	-25	71*	-3
O=C1CC(N2CCOCC2)C(=O)N1Cc1ccc(N2CCCC2=O)cc1 (stereo unspecified)	-2	1	-3	18	1
O=C(CCN1C(=O)[C@@H]2Cc3ccccc3CN2C1=O)N[C@H](Cc1ccccc1)C(=O)O	-15	0	3	1	-3
O=[N+]([O-])c1ccc(Sc2nnnn2-c2ccccc2)c(Cl)c1	30	-1	-6	36*	13
Cc1cc(NC(=O)CCSc2nc(-c3ccco3)cc(C(F)(F)F)n2)no1	0	-1	1	-15	-3
CN(C)Cc1nc2c(c(=O)[nH]1)C1(CCCCC1)Cc1ccccc1-2	-16	1	-5	37*	-3
O=C(O)CN=C1CC(c2ccccc2)CC(=O)/C1=C(/O)CCCN1C(=O)c2ccccc2C1=O (stereo unspecified)	1	1	31*	-6	-2
CC(C)NC(=O)N(C)C[C@@H]1OCc2cn(nn2)CCCC(=O)N([C@H](C)CO)C[C@H]1C	4	nt	nt	nt	-4
COc1cccc(Oc2nc(-c3ccccc3O)nc3ccccc23)c1	5	-1	-6	43*	-3
CC1=C(c2ccc(C)c(C)c2)S(=O)(=O)N=C1N1CCC(C(=O)NC(C)c2ccccc2)CC1 (stereo unspecified)	nt	nt	9	nt	nt
CC(C)c1ccc2c(c1)C1Cc3ccccc3C1N2 (stereo unspecified)	7	-1	-2	1	7
COc1ccc(NC(=S)N(CCCN2CCC(C)CC2)Cc2cccs2)cc1	-18	-1	nt	18	-1
CCC(C)(C)C(=O)Nc1ncc(S(=O)(=O)c2ccc([N+](=O)[O-])cc2)s1	88*	6	31*	-14	7
COc1ccc(C(CNC(=S)NCc2ccccc2)N2CCCC2)cc1 (stereo unspecified)	-17	0	-18	41*	-5
O=C(CSc1nnnn1Cc1ccccc1)NCCc1ccccc1	2	-2	-1	32*	-3
COc1ccc(CCNC(=O)c2ccc3nc(N4CCOCC4)sc3c2)cc1OC	5	0	4	12	-4
COc1cc(CN2CCc3ccccc3C2)ccc1O	-30	5	-22	19	-2
Cc1ccc(Oc2nc3c(c(=O)n(Cc4ccccc4)c(=O)n3C)n2C)cc1C	nt	-1	11	nt	nt
CCOC(=O)C1CCN(CC(=O)N2CCc3ccccc32)CC1	-17	nt	nt	nt	-1
CCCNC(=O)COC(=O)/C=C/c1ccc(C)o1	-6	2	-3	30*	-3
SMILES	D2 PAM-1	D2 ag-1	D2 PAM-2	D2 antag	D2 ag-2
O=C(c1ccccc1)N1CCN(CC(O)COc2ccc(Br)cc2)CC1 (stereo unspecified)	-47	-5	-9	0	0
Cc1ccc(S(=O)(=O)N2CCCCC2C(=O)N(C)c2ccccc2)cc1 (stereo unspecified)	-6	nt	nt	nt	-3
Nc1ccccc1SCc1ccccc1	-11	0	-5	31*	-7
CC1(C)CC(=O)c2c(O)cc(OCC(=O)N3CCN(c4ccccc4)CC3)cc2O1	-22	-1	-4	-4	-6
COc1ccc2c(c1)CC(C1(O)C(=O)Nc3ccccc31)C2=O (stereo unspecified)	2	0	-1	7	-2
CC(=O)c1c(N2CCCCC2)nc(=S)n(Cc2ccccc2)c1C	8	-1	5	-29	0
O=C(O)C1CCN(C(=O)COc2ccc3c4c(c(=O)oc3c2)CCC4)CC1	-7	5	16	15	-3
COC(=O)C(Cc1ccccc1)NS(=O)(=O)c1ccccc1Br (stereo unspecified)	-3	2	-5	-27	0

Screening data as filed in PubChem.
